{
  "source": "PubChem BioAssay",
  "data": [
    {"tested_on": "Plasmodium falciparum Sir2 (PF13_0152, Sir2A)", "assay": "Plasmodium falciparum Sir2A binding compounds – biochemical, small-molecule microarray, 635 nm fluorescence, primary screen (AID 1098);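 note: score merges spot fluorescence intensity with its signal-to-noise ratio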", "conditions": "fluorescence 635 nm, higher = more signal", "values": [
      {"smiles": "CCN1C(C)=C(C(=O)OC)[C@@H](c2ccccc2)N2C(=O)[C@@]3(C(=O)OC)O[C@@]12[C@@H]1C(=O)N(C)C(=O)[C@@H]13", "composite z-score": 0.736},
      {"smiles": "CO[C@H]1COC(=O)[C@H](C)NC(=O)CC=C[C@@H](C)[C@H](NS(=O)(=O)c2ccc(C)cc2)COC(=O)CC=C[C@@H]1C", "composite z-score": 0.997},
      {"smiles": "Cc1ccc(S(=O)(=O)N[C@H]2COC(=O)CC=C[C@H](C)COC(=O)N[C@@H](C)C(=O)CC=C[C@@H]2C)cc1", "composite z-score": 0.38},
      {"smiles": "CN1C2C=C(c3ccc(CO)cc3)C(C3C(=O)N(C(N)=O)C(=O)C32)C1c1cccs1", "note": "(stereo unspecified)", "composite z-score": 1.41},
      {"smiles": "CCCC=C(CCC)[C@@H](NS(=O)(=O)c1ccc(C(F)(F)F)cc1)c1ccc(-c2ccccc2)cc1", "composite z-score": 0.163},
      {"smiles": "CO[C@H]1COC(=O)[C@@H](C)NC(=O)CC=C[C@@H](C)[C@H](OC)COC(=O)CC=C[C@@H]1C", "composite z-score": -1.61},
      {"smiles": "C=CCC(OC(C)=O)[C@@H]1[C@@H](N(Cc2cc3ccccc3o2)C(=O)Cc2ccc(F)cc2)c2cc(OCCCO)ccc2N1C(=O)c1ccc(-c2ccccc2)cc1", "note": "(stereo partly specified)", "composite z-score": -0.271},
      {"smiles": "Cc1ccc(N2C(=O)c3ccccc3[C@@H](C(=O)NCc3ccccc3)[C@@H]2c2ccc(CO)cc2)nc1", "composite z-score": -0.566},
      {"smiles": "CCCC[C@@H]1C[C@H]1[C@@H](NC(=O)c1ccccc1)c1ccccc1C(F)(F)F", "composite z-score": 1.15},
      {"smiles": "CN1C(=O)C2C=CC(C(O)c3ccc(N(C)C)cc3)N(Nc3ccc([N+](=O)[O-])cc3[N+](=O)[O-])C2C1=O", "note": "(stereo unspecified)", "composite z-score": 1.27},
      {"smiles": "O=C1C2C=CC(C(O)C#Cc3ccccc3)N(Nc3ccccc3)C2C(=O)N1c1ccccc1", "note": "(stereo unspecified)", "composite z-score": 1.66},
      {"smiles": "Cc1ccc(S[C@]2(C(=O)NCCN3CCOCC3)CC(=O)N(C3Cc4ccccc4C3)[C@@H]2c2ccc(CO)cc2I)cc1", "composite z-score": 1.84},
      {"smiles": "O=C1O[C@@H](c2ccccc2)[C@@H](c2ccccc2)N2[C@@H](c3ccc(O)cc3)[C@]3(C(=O)Nc4ccccc43)[C@@H](C(=O)N3CCN(c4ncccn4)CC3)[C@H]12", "composite z-score": 1.13},
      {"smiles": "C=CC[C@]1(C(=O)NCC(O)CO)N=C(c2ccc(OCCCO)cc2)O[C@H]1c1ccccc1", "note": "(stereo partly specified)", "composite z-score": 1.23},
      {"smiles": "CC[C@@H]1C=C(C(=O)O)[C@H](c2ccccc2)N1S(=O)(=O)c1ccc([N+](=O)[O-])cc1", "composite z-score": 0.956},
      {"smiles": "CN1CCC(CCCO)=CC1C1CC1", "note": "(stereo unspecified)", "composite z-score": 0.537},
      {"smiles": "C=CC[C@]1(C(=O)N2CCCCC2)N=C(c2ccc(OCCCO)cc2)O[C@H]1c1ccccc1N=[N+]=[N-]", "composite z-score": 1.55},
      {"smiles": "COc1cccc([C@@H]2[C@@H](C)CC[C@H]3C(=O)N4[C@H](c5cccc(OC)c5)[C@@H](C)CC[C@H]4C(=O)N23)c1", "composite z-score": 0.168},
      {"smiles": "COCCOC(=O)N1C(=O)[C@@]2(c3cc(C#CC4=CCCCC4)ccc31)[C@H](c1ccc(O)cc1)N1[C@H](c3ccccc3)[C@H](c3ccccc3)OC(=O)[C@H]1[C@@H]2C(=O)N1CCCCCCC1", "composite z-score": 0.84},
      {"smiles": "C=CCC(OC(C)=O)[C@@H]1[C@@H](N(Cc2cccc3ccccc23)C(=O)c2ccc(C)cc2)c2cc(OCCCO)ccc2N1C(=O)c1ccc(-c2ccccc2)cc1", "note": "(stereo partly specified)", "composite z-score": 0.451},
      {"smiles": "C=CCN1C(=O)[C@]2(O[C@H](CCn3cc(CCO)nn3)[C@@H]([Si](C)(C)c3ccc(OC)cc3)[C@@H]2C)c2cc(NC(=O)c3ccc(OC)cc3)ccc21", "composite z-score": 0.799},
      {"smiles": "CC(=O)NCCCC[C@@H]1NC(=O)[C@@H]2C[C@H](C(=O)NCCCCCCN(C)C)[C@H](c3ccc(O)cc3)N2C1=O", "composite z-score": 1.02},
      {"smiles": "CO[C@@H]1COC(=O)[C@H](COCc2ccccc2)NC(=O)CC=C[C@@H](C)[C@H](OC)COC(=O)[C@H](COCc2ccccc2)NC(=O)CC=C[C@H]1C", "composite z-score": -0.23},
      {"smiles": "COCCOC(=O)N1C(=O)[C@@]2(c3ccccc31)[C@H](C(=O)N1CCc3cc(OC)c(OC)cc3C1)[C@H]1C(=O)O[C@H](c3ccccc3)[C@H](c3ccccc3)N1[C@@H]2c1ccccc1OCCO", "composite z-score": 1},
      {"smiles": "C=C(CCCC)/C(=C/C[C@@H](OC(=O)c1ccncc1)c1cccc(OCCO)c1)c1cc(C(=O)OC)ccc1OC", "composite z-score": 0.953},
      {"smiles": "C#CCCCON=C1C[C@@H](O)[C@@H](O)[C@@H]2[C@@H]3C(=O)N(Cc4ccc5c(c4)OCO5)C(=O)[C@@H]3CC[C@@H]12", "composite z-score": 0.211}
    ]}
  ]
}
